# Out of some 39,000 compounds screened, about 3,300 (8.5%) were called active. For the sample, actives were picked, then their nearest neighbours and some compounds at random.
# Test system: HepG2
# Experiment: cytotoxicity call (relative viability < 0.9)
# Conditions: 10 µM
row,SMILES,cytotoxicity call
1,O=C1O[C@H](c2ccccc2)[C@H](c2ccccc2)N2[C@H]1[C@@H](C(=O)N1CCN(c3ncccn3)CC1)[C@]1(C(=O)Nc3ccc(C#CC4(O)CCCCCC4)cc31)[C@H]2c1ccc(OCCO)cc1,inactive
2,COc1ccc(CCN2C(=O)[C@@]3(c4ccc([N+](=O)[O-])cc4)CC(=O)N(C4CCCCC4)[C@@H]3c3ccc(CO)cc32)cc1,inactive
3,COc1ccc([Si](C)(C)[C@@H]2[C@@H](CC(=O)N3Cc4ccccc4C[C@H]3CO)O[C@]3(C(=O)N(Cc4ccc(N5C(=O)c6cccc7cccc5c67)cc4)c4ccccc43)[C@H]2C)cc1,inactive
4,C[C@@H]1CN([C@@H](C)CO)C(=O)c2cccc(NS(C)(=O)=O)c2O[C@H]1CN(C)C(=O)Nc1ccc(F)cc1,inactive
5,COc1ccc(S(=O)(=O)N(C)C[C@@H]2Oc3ccc(NC(=O)Cn4cnnn4)cc3C(=O)N([C@H](C)CO)C[C@H]2C)cc1,inactive
6,CN1C(=O)c2cc(NC(=O)c3cnccn3)ccc2OC[C@H]2O[C@H](CC(=O)N[C@H]3CCN(Cc4ccccc4)C3)CC[C@@H]21,inactive
7,C[C@H]1CN([C@@H](C)CO)S(=O)(=O)c2ccc(C#CCC3CCCC3)cc2O[C@H]1CN(C)C(=O)CN(C)C,active
8,CCCOc1ccnc2c1c(=O)n(C)c(=O)n2C,inactive
9,C[C@H](CO)N1C[C@H](C)[C@@H](CN(C)Cc2ccc(C(=O)Nc3ccccc3N)cc2)Oc2c(NC(=O)Nc3ccc4c(c3)OCO4)cccc2C1=O,inactive
10,C[C@@H]1CN([C@H](C)CO)C(=O)Cc2cc(NC(=O)Nc3ccc4c(c3)OCO4)ccc2O[C@H]1CN(C)Cc1ccc(Oc2ccccc2)cc1,inactive
11,Cc1cc(C)n(-c2nc3c(c(=O)n(CCN4CCOCC4)c(=O)n3C)n2C)n1,inactive
12,C[C@@H]1CCCCO[C@H](CN(C)Cc2ccc3c(c2)OCO3)[C@@H](C)CN([C@H](C)CO)C(=O)c2cc(NC(=O)Nc3cccc4ccccc34)ccc2O1,inactive
13,C[C@H]1CN([C@@H](C)CO)S(=O)(=O)c2ccc(C#CC3CCCC3)cc2O[C@H]1CN(C)Cc1cncnc1,inactive
14,COC(=O)[C@@H](Cc1ccc(-n2cc(COc3ccccc3/C=C(C)/C=C/C(=O)NO)nn2)cc1)N1CC(/C=C/C2CC2)=C[C@H]1[C@H](O)Cc1ccccc1,inactive
15,COc1cccc(C(=O)Nc2ccc3c(c2)C(=O)N(C)[C@@H]2CC[C@@H](CC(=O)NCC(F)(F)F)O[C@H]2CO3)c1,inactive
16,COc1ccc(O)cc1,inactive
17,C[C@H](CO)N1C[C@H](C)[C@H](CN(C)Cc2ccccn2)Oc2ncc(C#Cc3ccc(F)cc3)cc2C1=O,inactive
18,C[C@@H]1CN([C@@H](C)CO)C(=O)c2cc(NC(=O)Nc3ccc(F)cc3)ccc2O[C@@H]1CN(C)Cc1ccc(C(F)(F)F)cc1,active
19,COCCCNC(=O)C[C@H]1SC(=N)NC1=O,inactive
20,C(=N\c1nc2ccccc2[nH]1)/N(c1ccccc1)c1ccccc1,active
21,C[C@@H]1CCCCO[C@@H](CN(C)S(=O)(=O)c2ccc(F)cc2)[C@H](C)CN([C@@H](C)CO)C(=O)c2cc(NC(=O)C3CCCCC3)ccc2O1,inactive
22,O=C(O)[C@]1(O)C[C@H](O)[C@@H](O)[C@@H](O)C1,inactive
23,O=C(C[C@@H]1CC[C@@H]2[C@H](COC[C@@H](O)CN2C(=O)C2CC2)O1)NCc1ccncc1,inactive
24,C[C@H]1CCCCO[C@@H](CN(C)S(=O)(=O)c2ccc(Cl)cc2)[C@@H](C)CN([C@@H](C)CO)C(=O)c2cc(NC(=O)NC3CCCCC3)ccc2O1,active
25,C[C@@H]1CCCCO[C@@H](CN(C)Cc2ccc(Cl)c(Cl)c2)[C@H](C)CN([C@@H](C)CO)C(=O)c2cc(NS(=O)(=O)c3ccccc3)ccc2O1,active
26,Cc1cc(C)c(S(=O)(=O)N2CCO[C@@H]2CNC(=O)C(=O)NCCCN2CCCC2=O)c(C)c1,inactive
27,Cc1ccc(S(=O)(=O)Nc2ccc3c(c2)C(=O)N([C@@H](C)CO)C[C@H](C)[C@@H](CN(C)Cc2ccc(C(F)(F)F)cc2)O3)cc1,inactive
28,C[C@@H]1CN([C@H](C)CO)C(=O)c2cc(NC(=O)CCC(F)(F)F)ccc2O[C@@H](C)CCCCO[C@H]1CN(C)C(=O)Nc1cccc2ccccc12,active

# Source: the antibiotic and cytotoxicity screens of Wong et al. (2023)
